Potency and activation data for 20 compounds are collected here from PubChem BioAssay (Tox21).

Test [1] is described as follows: qHTS assay to identify small molecule antagonists of the glucocorticoid receptor (GR) signaling pathway - cell viability counter screen (AID 720693). Further: nearly all actives have a fitted effect of over 55% in size. Further: potency means the concentration at half of the fitted maximal effect. For orientation: qHTS replaces the single test concentration by a dilution series.
Test [2] can be described thus: qHTS assay for identifying genotoxic compounds that show differential cytotoxicity against isogenic chicken DT40 cell lines with known DNA damage response pathways - Rad54/Ku70 mutant cell line (AID 743015). Further: nearly all actives have a fitted effect of over 60% in size. Further: potency means the concentration at half of the fitted maximal effect.
Test [3] is described as follows: qHTS assay to identify small molecule antagonists of the androgen receptor (AR) signaling pathway - cell viability counter screen (AID 743033; further: nearly all actives have a fitted effect of over 45% in size; further: potency means the concentration at half of the fitted maximal effect).
Test [4] concerns the target Androgen receptor (Homo sapiens) (UniProt P10275). Briefly: qHTS assay to identify small molecule antagonists of the androgen receptor (AR) signaling pathway (AID 743035; active means well fitted inhibition curve with a large enough effect in the signal ratio in the repeat runs, not every such curve was filed as active; inconclusive means weak or mixed curves, or effect the other way; inactive means no such curve, though single readings can be large or run the other way; the % refers to the signal ratio; further: potency means the concentration at half of the fitted maximal effect). The method, boiled down: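 In this cell-based reporter screen, compounds were tested in concentration series against R1881-activated HEK293 cells expressing beta-lactamase under UAS control; after 16 h at 37C, FRET substrate was added and fluorescence read 2 h later.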

Test [5] shares this target. Briefly: qHTS assay to identify small molecule agonists of the androgen receptor (AR) signaling pathway using the MDA cell line (AID 743040; further: nearly all actives have a fitted effect of over 20% in size; further: potency means the concentration at half of the fitted maximal effect). The method, boiled down: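 Testing was done with the MDA-kb2 AR-luc line, a human breast carcinoma stably transfected with MMTV-luciferase containing AR and GR response elements. Cells were exposed 16 h at 37C before ONE-Glo luminescence detection.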

Test [6] in a line: qHTS assay to identify small molecule antagonists of the androgen receptor (AR) signaling pathway using the MDA cell line - cell viability counter screen (AID 743041; further: nearly all actives have a fitted effect of over 45% in size; further: potency means the concentration at half of the fitted maximal effect). A digest of the protocol: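 Compound exposure lasted 16 h at 37C in MDA-kb2 AR-luc cells stimulated with R1881. Protease-based CellTiter-Fluor reagent was applied for the final 30 min and fluorescence measured.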

The target in test [7] is Androgen receptor (Homo sapiens) (UniProt P10275). Briefly: qHTS assay to identify small molecule antagonists of the androgen receptor (AR) signaling pathway using the MDA cell line (AID 743042; further: nearly all actives have a fitted effect of over 55% in size; further: potency means the concentration at half of the fitted maximal effect). A digest of the protocol: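 MDA-kb2 breast carcinoma cells carrying MMTV-luciferase (AR/GR responsive) were co-treated with compounds and the agonist R1881 for 16 h at 37C. Inhibition read as ONE-Glo luminescence; CellTiter-Fluor fluorescence measured in parallel for cytotoxicity.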

Test [8] is described as follows: qHTS assay to identify small molecule antagonists of the thyroid receptor (TR) signaling pathway - cell viability counter screen (AID 743064). Further: nearly all actives have a fitted effect of over 50% in size. Further: potency means the concentration at half of the fitted maximal effect. The method, boiled down:
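Compounds were tested on GH3.TRE-Luc cells in the presence of T3 at 1 nM final. Following 23.5 h at 37 °C, cell viability was quantified by CellTiter-Fluor.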

The nature of test [9]: qHTS assay to identify small molecule antagonists of the thyroid receptor (TR) signaling pathway (AID 743065). Further: nearly all actives have a fitted effect of over 55% in size. Further: potency means the concentration at half of the fitted maximal effect. A digest of the protocol:
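GH3.TRE-Luc rat pituitary cells (two TREs driving luciferase) were dosed with compound, then stimulated with 1 nM T3 (final) for 23.5 h at 37 C. ONE-Glo luminescence was the read-out, with CellTiter-Fluor fluorescence as the cytotoxicity counter-screen.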

The subject of test [10] is thyroid hormone receptor (rat, GH3 cells). Briefly: qHTS assay to identify small molecule agonists of the thyroid receptor (TR) signaling pathway (AID 743066; calls by dose curve; further: on the % scale 0 is the no-effect control and ±100 the full control effect).
Test [11] can be described thus: qHTS assay to identify small molecule antagonists of the estrogen receptor alpha (ER-alpha) signaling pathway - cell viability counter screen (AID 743074; calls by dose curve; further: nearly all actives have a fitted effect of over 45% in size; further: potency means the concentration at half of the fitted maximal effect).
In test [12] the target is Estrogen receptor (Homo sapiens) (UniProt P03372). The test can be described thus: qHTS assay to identify small molecule agonists of the estrogen receptor alpha (ER-alpha) signaling pathway (AID 743075; calls by dose curve; further: potency means the concentration at half of the fitted maximal effect; on activation: on the % scale 0 is the no-effect control and ±100 the full control effect). Particulars: HEK293 ER-alpha-UAS-bla, beta-lactamase FRET ratio, 18 h; activation: at 70.1 µM (top of the series).
Test [13] shares this target. The test can be described thus: qHTS assay to identify small molecule agonists of the estrogen receptor alpha (ER-alpha) signaling pathway using the BG1 cell line (AID 743079). Further: potency means the concentration at half of the fitted maximal effect. On activation: on the % scale 0 is the no-effect control and ±100 the full control effect. On all read-outs here: nearly all actives have a fitted effect of over 20% in size. Particulars: BG1Luc4E2 cells, ERE-luciferase agonist, 22 h; for activation: at 70.3 µM (top of the series).
A short description of test [14]: qHTS assay to identify small molecule antagonists of the estrogen receptor alpha (ER-alpha) signaling pathway using the BG1 cell line - cell viability counter screen (AID 743081).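 Further: compound given together with 17beta-estradiol as the ER stimulus; nearly all actives have a fitted effect of over 45% in size.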 Further: potency means the concentration at half of the fitted maximal effect.
In a further test the target is Aromatase (Homo sapiens) (UniProt P11511). Briefly: qHTS assay to identify aromatase inhibitors (AID 743083). Further: nearly all actives have a fitted effect of over 55% in size. Further: potency means the concentration at half of the fitted maximal effect.
A short description of test [15]: qHTS assay for identifying genotoxic compounds that show differential cytotoxicity against isogenic chicken DT40 cell lines with known DNA damage response pathways - Rev3 mutant cell line (AID 743014). Further: nearly all actives have a fitted effect of over 55% in size. Further: potency means the concentration at half of the fitted maximal effect.
The target of test [16] is Androgen receptor (Homo sapiens) (UniProt P10275). The test can be described thus: qHTS assay to identify small molecule agonists of the androgen receptor (AR) signaling pathway (AID 743036; active means well fitted activation curve with a large enough effect in the signal ratio in the repeat runs, with a control signal flat, not every such curve was filed as active; inconclusive means weak or mixed curves, or effect the other way; inactive means no such curve, though single readings can be large or run the other way; the % refers to the signal ratio; further: potency means the concentration at half of the fitted maximal effect; on activation: on the % scale 0 is the no-effect control and ±100 the full control effect). A digest of the protocol:
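Beta-lactamase under UAS control, stably integrated in HEK293 GripTite cells, reports receptor activation. After 16 h compound treatment, cells received FRET substrate for 2 h at room temperature before fluorescence reading.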

Test [17] addresses Estrogen receptor (Homo sapiens) (UniProt P03372). Briefly: qHTS assay to identify small molecule antagonists of the estrogen receptor alpha (ER-alpha) signaling pathway (AID 743069; active means well fitted curve in the direction sought with a large enough effect in the signal ratio in the repeat runs, not every such curve was filed as active; inconclusive means weak or mixed curves, or effect the other way; inactive means no such curve, though single readings can be large or run the other way; the % refers to the signal ratio; further: potency means the concentration at half of the fitted maximal effect). A digest of the protocol: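 In this cell-based reporter format, GripTite HEK293 cells harbouring ER-alpha-UAS-bla were grown overnight with 2% charcoal-stripped FBS, dosed with DMSO-dissolved compounds, then challenged with 17beta-estradiol. After 18 hr at 37C, beta-lactamase activity was detected by FRET fluorescence.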

The nature of test [18]: qHTS assay to identify small molecule antagonists of the estrogen receptor alpha (ER-alpha) signaling pathway using the BG1 cell line (AID 743080; calls by dose curve;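 further: BG1 cells stimulated with 17beta-estradiol alongside compound; potency means the concentration at half of the fitted maximal effect; nearly all actives have a fitted effect of over 25% in size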). The method, boiled down: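 Quantitative HTS on the Tox21 10K library: BG1 cells with endogenous ER-alpha and ERE-luciferase reporter, 17beta-estradiol stimulation, 21.5 h compound exposure, luminescence endpoint with parallel fluorescence cytotoxicity counter-read.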

Each structure is given as a SMILES string. Values without a mark were called inactive. Calls of active or inactive are those of the source. Unless noted, the call rests on the fitted dose curve; in most records, active means well fitted curve in the direction sought with a large enough effect in the repeat runs; inconclusive means weak or mixed curves; inactive means no such curve, though single readings can be large; an effect the other way counts as inactive or inconclusive.

Chain of Estrogen receptor (Homo sapiens) (P03372 whole entry, looked up): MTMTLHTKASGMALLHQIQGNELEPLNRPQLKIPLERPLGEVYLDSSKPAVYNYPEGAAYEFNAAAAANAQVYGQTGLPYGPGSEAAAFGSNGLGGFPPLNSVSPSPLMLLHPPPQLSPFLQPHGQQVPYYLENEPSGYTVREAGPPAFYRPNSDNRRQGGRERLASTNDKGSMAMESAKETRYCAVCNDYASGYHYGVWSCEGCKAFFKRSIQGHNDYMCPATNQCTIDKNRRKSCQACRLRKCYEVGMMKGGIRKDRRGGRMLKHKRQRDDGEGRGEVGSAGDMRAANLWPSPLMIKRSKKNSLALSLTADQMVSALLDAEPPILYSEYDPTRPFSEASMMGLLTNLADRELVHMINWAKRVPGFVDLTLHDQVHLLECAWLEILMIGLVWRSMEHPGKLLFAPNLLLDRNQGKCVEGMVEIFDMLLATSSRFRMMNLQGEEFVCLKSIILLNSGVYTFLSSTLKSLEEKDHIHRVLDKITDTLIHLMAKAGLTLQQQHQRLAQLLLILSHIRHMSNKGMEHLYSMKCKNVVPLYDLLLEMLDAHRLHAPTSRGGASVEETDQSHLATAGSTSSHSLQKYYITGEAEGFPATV
Chain of Androgen receptor (Homo sapiens) (P10275 whole entry, looked up): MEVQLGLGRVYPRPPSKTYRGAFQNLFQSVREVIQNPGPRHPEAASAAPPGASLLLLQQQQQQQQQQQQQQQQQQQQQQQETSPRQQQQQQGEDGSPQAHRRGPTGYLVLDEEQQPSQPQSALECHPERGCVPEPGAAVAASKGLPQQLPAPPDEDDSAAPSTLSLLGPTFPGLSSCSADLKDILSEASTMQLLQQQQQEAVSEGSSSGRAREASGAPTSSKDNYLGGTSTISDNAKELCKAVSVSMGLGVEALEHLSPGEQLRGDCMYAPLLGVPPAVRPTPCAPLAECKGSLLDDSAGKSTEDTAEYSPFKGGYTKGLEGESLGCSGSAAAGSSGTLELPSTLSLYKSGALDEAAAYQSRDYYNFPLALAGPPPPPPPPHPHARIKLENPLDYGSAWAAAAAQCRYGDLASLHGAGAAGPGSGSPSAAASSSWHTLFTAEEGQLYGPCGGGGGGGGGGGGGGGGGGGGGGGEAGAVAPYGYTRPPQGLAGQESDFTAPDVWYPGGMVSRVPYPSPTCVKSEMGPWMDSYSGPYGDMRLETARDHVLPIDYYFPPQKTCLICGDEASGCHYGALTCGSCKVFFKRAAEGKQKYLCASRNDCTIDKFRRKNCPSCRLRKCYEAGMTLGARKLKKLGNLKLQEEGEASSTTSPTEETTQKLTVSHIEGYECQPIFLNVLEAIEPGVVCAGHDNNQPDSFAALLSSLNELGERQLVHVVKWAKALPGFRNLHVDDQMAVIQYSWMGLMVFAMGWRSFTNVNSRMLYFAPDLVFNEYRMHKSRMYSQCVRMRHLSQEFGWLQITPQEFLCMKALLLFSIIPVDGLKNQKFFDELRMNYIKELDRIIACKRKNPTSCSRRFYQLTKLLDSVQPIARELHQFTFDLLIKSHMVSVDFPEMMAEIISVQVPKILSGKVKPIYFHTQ
Chain of Aromatase (Homo sapiens) (P11511 whole entry, looked up): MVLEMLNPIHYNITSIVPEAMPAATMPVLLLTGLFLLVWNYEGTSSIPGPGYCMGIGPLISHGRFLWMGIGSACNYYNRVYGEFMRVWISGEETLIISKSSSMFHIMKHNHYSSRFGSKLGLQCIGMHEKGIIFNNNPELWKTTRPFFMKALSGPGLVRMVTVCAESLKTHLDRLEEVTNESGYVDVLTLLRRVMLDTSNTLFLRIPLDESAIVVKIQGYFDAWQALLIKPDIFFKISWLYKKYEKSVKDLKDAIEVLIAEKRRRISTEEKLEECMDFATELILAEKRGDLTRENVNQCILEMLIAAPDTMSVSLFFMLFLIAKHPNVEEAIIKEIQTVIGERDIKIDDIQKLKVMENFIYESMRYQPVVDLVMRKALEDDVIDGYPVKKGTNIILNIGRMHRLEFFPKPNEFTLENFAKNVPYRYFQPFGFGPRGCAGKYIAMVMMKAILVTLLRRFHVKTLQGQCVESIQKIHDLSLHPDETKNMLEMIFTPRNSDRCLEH

Regarding `CN(C)c1ccc(C2(c3ccc(N(C)C)cc3)OC(=O)c3cc(N(C)C)ccc32)cc1`, the Potency result in test [1], in test [3], in [4], in test [5], in test [6] and in test [7] was “inactive” throughout. Moreover, the Potency entry (in test [8]; in [9]; in test [10]; in test [11]; in test [14]; in the test with Aromatase (Homo sapiens)) was “inactive” in each case. Further, the Potency was 15.3 µM (active) in [2] and 21.8 µM [inconclusive] (active) in test [12]. Besides, in [13], the activation is -6.04%.

As to `CN1CCC(Nc2ncc3ncnc(Nc4ccc(F)c(Cl)c4)c3n2)CC1`, the Potency result in test [1], in test [5], in [7] and in [11] was “inactive” in each case. Also, the Potency in test [15] was 23.7 µM (active); in [8], 11.9 µM (active); in [9], 9.44 µM (active).

For the compound `CN(C/C=C/C#CC(C)(C)C)Cc1cccc2ccccc12`, the Potency entry (in test [1]; in [6]; in test [11]; in test [14]; with Aromatase (Homo sapiens)) was “inactive” each time.

As to `C1CCCC1`, the Potency result in test [1], in test [3], in test [6], in test [8], in [9] and in test [10] was “inactive” in each case. The Potency result (in test [11]; in test [14]; in the test with Aromatase (Homo sapiens)) was “inactive” in each case.

For the compound `Oc1ccc2c(c1)-c1ccccc1C2`, the Potency entry in test [1], in test [16], in test [5], in test [6], in [7] and in test [8] was “inactive” each time. Further, the Potency result in [10], in test [11] and in test [14] was “inactive” in each case. In addition, the Potency in [15] was 54.5 µM (active).

For the compound `CCN(C(=O)N(CC)c1ccccc1)c1ccccc1`, the Potency result in test [1], in test [6], in test [8], in [9], in [10] and in test [11] was “inactive” throughout. Also, the Potency result (in test [14]; with Aromatase (Homo sapiens)) was “inactive” in each case.

Consider `OCCCCCCCCCCCCBr`, for which the Potency entry (in test [1]; in test [6]; in test [10]; in test [11]; in [14]; with Aromatase (Homo sapiens)) was “inactive” in each case. Also, the Potency in test [15] was 3.92 µM (active); in test [2], 5.53 µM (active).

As for `O=C(Oc1ccccc1)c1ccccc1C(=O)Oc1ccccc1`, the Potency entry in test [1], in [5], in test [10], in [11], in test [12] and in test [14] was “inactive” in each case. Besides, the Potency was 34.4 µM (active) in [15], 17.2 µM (active) in test [2], 49 µM (active) in test [4] and 54.5 µM (active) in [7]. Further, the activation in test [13] was -7.29%.

Consider `O=c1[nH]cnc2nc[nH]c12`, for which the Potency result in test [1], in test [15], in [3], in test [6], in [8] and in test [9] was “inactive” throughout. Moreover, the Potency entry (in test [10]; in test [17]; in test [11]; in test [12]; in test [14]; with Aromatase (Homo sapiens)) was “inactive” in each case. Besides, the activation in test [13] was 8.82%.

For `O=c1c(-c2ccccc2)c1-c1ccccc1`, the Potency entry in test [1], in [11], in [12] and in test [14] was “inactive” throughout. Besides, the Potency in [15] is 4.73 µM (active); in [2], 4.73 µM (active); in test [8] it was 5.96 µM (active); in test [9], 5.31 µM (active); in [17], 26.8 µM [inconclusive] (active); with Aromatase (Homo sapiens) it was 29.8 µM (active). For the same compound, the activation in [13] was -33.7%.

In the case of `CCCCCCCCCCCCCCCCCC[N+](C)(C)Cc1ccccc1`, the Potency in [1] is 19.7 µM (active); in test [15], 0.777 µM (active); in test [6], 17.4 µM (active); in test [7] it was 12.3 µM (active); in [8], 11 µM (active); in test [9], 7.77 µM (active). In addition, the Potency in test [11] was 22.1 µM (active); with Aromatase (Homo sapiens) it was 21.9 µM (active). Also, the Potency result in test [5] and in [10] was “inactive” in each case.

With `CNc1ccc(O)cc1`, the Potency in test [1] was 54.8 µM (active); in test [15], 6.1 µM (active); in test [3], 38.8 µM (active); in test [6], 61 µM (active); with Aromatase (Homo sapiens) it was 15.3 µM (active). Besides, in test [10], the Potency entry is “inactive”.

`C[C@@H]1C[C@H]2[C@@H]3CCC4=CC(=O)C=C[C@]4(C)[C@@]3(Cl)[C@@H](O)C[C@]2(C)[C@@]1(OC(=O)c1ccco1)C(=O)CCl`: the Potency entry in test [1], in [3], in test [6], in [7], in test [10] and in test [11] was “inactive” in each case. The Potency result (in test [14]; with Aromatase (Homo sapiens)) was “inactive” each time. Also, in [5], the Potency was 0.9 nM (active).

For `O=C1CCCc2c1cc1ccc3cccc4ccc2c1c34`, the Potency result in [1], in test [2], in [3], in test [5], in test [6] and in test [7] was “inactive” each time. For the same compound, the Potency result (in test [8]; in [11]; in test [14]; in the test with Aromatase (Homo sapiens)) was “inactive” each time. Besides, the Potency in test [16] was 14 µM (active); in test [13] it was 3.9 µM (active).

`C/C=C(\C)C(=O)OCc1ccccc1`: the Potency entry in test [1], in test [3], in test [6], in test [8], in [9] and in test [10] was “inactive” throughout. For the same compound, the Potency result (in test [11]; in test [14]; with Aromatase (Homo sapiens)) was “inactive” each time.

In the case of `NC(=O)N1C(=O)C(C(=O)c2cc(Cl)cs2)c2cc(F)c(Cl)cc21` (stereo not given), the Potency was 38.9 µM (active) in [1]; 61.1 µM (active) in [2]; 61.1 µM (active) in test [8]; 61.1 µM (active) in test [9]; 49 µM (active) in test [11]; 8.63 µM (active) in test [14]. Besides, the Potency result in test [3], in test [5], in test [7] and in test [12] was “inactive” in each case.

Regarding `CCC1OCC(COc2ccc(Oc3ccccc3)cc2)O1` (stereo not given), the Potency entry in test [1], in test [3], in [6], in test [8], in test [11] and in test [14] was “inactive” each time. For the same compound, the Potency result with Aromatase (Homo sapiens) is “inactive”.

As for `Cc1cc(=O)oc2cc(N(C)C)ccc12`, the Potency entry (in test [1]; in test [3]; in test [9]; in [10]; in test [11]; in the test with Aromatase (Homo sapiens)) was “inactive” throughout. In addition, the Potency in test [15] was 54.5 µM (active).

As to `CCCCCCCC/C=C\CCCCCCCCOCCO`, the Potency was 31.9 µM (active) in test [1]; 5.62 µM (active) in test [15]; 22.6 µM (active) in test [3]; 14.1 µM (active) in test [6]; 25.1 µM (active) in [8]; 11.2 µM (active) in test [9]. For the same compound, the Potency is 9 µM [inconclusive] (active) in [17]; 56.8 µM (active) in test [11]; 10 µM (active) in test [18]; 39.8 µM (active) in [14]; 35.5 µM (active) in the test with Aromatase (Homo sapiens). Further, the Potency entry in [10] was “inactive”.

For `Cc1onc(-c2c(Cl)cccc2Cl)c1C(=O)N[C@@H]1C(=O)N2[C@@H]1SC(C)(C)[C@@H]2C(=O)O`, the Potency entry in [1], in test [2], in test [3], in [5], in [6] and in test [7] was “inactive” in each case. The Potency result (in [8]; in test [10]; in test [11]; in [14]; with Aromatase (Homo sapiens)) was “inactive” in each case.
